G9a block: qHTS Assay for Inhibitors of Histone Lysine Methyltransferase G9a | Histone-lysine N-methyltransferase EHMT2 (Homo sapiens), Q96KQ7 | G9a H3K9 monomethylation, AlphaScreen, 2 h | Potency, µM (highest dose often 102 µM), for the others: top-dose activity, negative = inhibition, actives largely listed as inhibitors | 350,000 tested, 8.8% active; also: % is scaled to controls: 0 for no effect and ±100 for the full control effect; nearly all actives have a fitted effect of over 75% in size
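Step 1: enzyme (final 20 nM) with compound, 15 min RT. Step 2: substrate peptide 500 nM and SAM 20 uM, 2 h RT. Step 3: anti-H3K9me1 antibody and AlphaScreen beads, 10 min, then plate read.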
Sfp PPTase inh: qHTS Assay for Inhibitors of Bacillus subtilis Sfp phosphopantetheinyl transferase (PPTase) | Biochemical Sfp PPTase activity, qHTS | 310,000 tested, 3.5% active | Potency, µM, for inactives: largest response in the series, negative = inhibition, most hits filed as inhibitors;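 also: the enzyme is Sfp with the accession as filed and its product quenches rhodamine fluorescence; 0% = enzyme reaction without inhibitor and -100% = no enzyme wells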
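After 15 min at room temperature with compound, 15 nM Sfp received 5 uM rhodamine-CoA plus 12.5 uM BHQ-2-ybbR (50 mM Hepes pH 7.6, 10 mM MgCl2). Rate came from the fluorescence difference over 30 min, ex 525/em 598 nm.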
L3MBTL1 block: qHTS Assay for the Inhibitors of L3MBTL1. Potency, µM (top dose mostly 57.1 µM), inactives show top-dose activity, negative = inhibition, hits mostly inhibitors. Lethal(3)malignant brain tumor-like protein 1 (Homo sapiens), Q9Y468. 230,000 tested, 0.66% active. AlphaScreen L3MBTL1–H3K9me1 peptide binding; also: % is scaled to controls: 0 for no effect and ±100 for the full control effect; nearly all actives have a fitted effect of over 60% in size
Target sequence (Q9Y468 whole entry, looked up): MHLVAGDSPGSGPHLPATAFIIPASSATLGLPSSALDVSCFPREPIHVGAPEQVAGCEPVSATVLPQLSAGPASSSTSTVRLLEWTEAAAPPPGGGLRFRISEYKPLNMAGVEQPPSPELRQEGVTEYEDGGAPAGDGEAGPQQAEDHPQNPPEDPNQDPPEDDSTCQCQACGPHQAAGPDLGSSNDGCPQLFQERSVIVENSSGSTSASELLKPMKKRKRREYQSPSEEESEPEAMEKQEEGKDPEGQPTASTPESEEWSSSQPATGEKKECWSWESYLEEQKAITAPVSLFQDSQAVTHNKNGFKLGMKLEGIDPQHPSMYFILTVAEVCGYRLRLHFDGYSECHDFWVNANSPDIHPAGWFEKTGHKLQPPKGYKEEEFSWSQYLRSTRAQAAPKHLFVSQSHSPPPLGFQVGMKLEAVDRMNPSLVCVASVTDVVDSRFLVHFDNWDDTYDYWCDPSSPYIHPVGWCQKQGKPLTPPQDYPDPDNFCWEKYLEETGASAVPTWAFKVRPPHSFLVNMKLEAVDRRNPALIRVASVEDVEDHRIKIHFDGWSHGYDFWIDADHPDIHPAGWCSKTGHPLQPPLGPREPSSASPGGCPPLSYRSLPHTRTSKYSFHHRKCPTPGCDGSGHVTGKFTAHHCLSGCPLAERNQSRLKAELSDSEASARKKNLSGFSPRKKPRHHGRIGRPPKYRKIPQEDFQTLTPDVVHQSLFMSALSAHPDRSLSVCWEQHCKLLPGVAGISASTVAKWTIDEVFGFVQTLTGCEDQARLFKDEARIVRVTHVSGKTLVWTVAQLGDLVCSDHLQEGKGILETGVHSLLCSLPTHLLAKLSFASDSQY
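Displacement of a biotinylated histone H3(1-15) peptide monomethylated at Lys9 (75 nM) from L3MBTL1 (50 nM) was measured by AlphaScreen after a 30 min room-temperature compound incubation; cefsulodin titration served as intraplate control.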
BAZ2B inh: qHTS Assay for Inhibitors of BAZ2B; Bromodomain adjacent to zinc finger domain protein 2B (Homo sapiens), Q9UIF8; AlphaScreen BAZ2B-H3K14Ac peptide displacement; Potency, µM (series often up to 114 µM), without a hit: at the top dose activity change, negative = inhibition, actives largely listed as inhibitors; 360,000 tested, 4.4% active; AID 504333, 2011; also: % is scaled to controls: 0 for no effect and ±100 for the full control effect; nearly all actives have a fitted effect of over 60% in size
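AlphaScreen displacement of biotin-H3(5-23)K14Ac peptide (50 nM final) from BAZ2B (50 nM final) in PBS pH 7.4, 0.01% Tween-20; complex preformed 30 min RT, then compounds (top 110 uM) 30 min RT, beads 20 min dark.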
JMJD2A Tudor inh: qHTS Assay for Inhibitors of JMJD2A-Tudor Domain | Lysine-specific demethylase 4A (Homo sapiens), O75164 | AlphaScreen JMJD2A-Tudor / H3K4me3 peptide binding | Potency, µM (series often up to 114 µM), for inactives: top-dose activity change, negative = inhibition, hits mostly inhibitors | 390,000 tested, 4.4% active; also: % is scaled to controls: 0 for no effect and ±100 for the full control effect; nearly all actives have a fitted effect of over 50% in size
HP1b chromo inh: HTS for Inhibitors of HP1-beta Chromodomain Interactions with Methylated Histone Tails. Chromobox protein homolog 1 (Homo sapiens), P83916. AlphaScreen HP1-beta / biotin-H3K9me3 peptide binding. Potency, µM (series often up to 114 µM), inactives show at the top dose activity change, negative = inhibition, actives largely listed as inhibitors. 390,000 tested, 0.56% active; also: nearly all actives have a fitted effect of over 70% in size
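AlphaScreen: HP1-beta (50 nM) preformed 30 min with biotin-H3(1-18)K9me3 peptide (50 nM) in PBS pH 7.4, 0.01% Tween-20. Compound added for 30 min at RT, then streptavidin donor/nickel chelate acceptor beads (10 ug/mL) for 30 min.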
* hit, by the source's call; ? = inconclusive; · = no result given; [ ] = remark or other dose. A selection: hits, their analogues and other compounds. The true share with any hit is near 12%. Calls follow the shape of the dose curve; as a rule, active = well fitted curve in the direction sought with a large enough effect; inconclusive = small, poorly fitted or top-dose-only effect, or another doubt; inactive = no such curve, though single readings can be large; an effect the other way counts as inactive or inconclusive. Potency is read from the fitted curve at half-maximal effect.

SMILES	G9a block	Sfp PPTase inh	L3MBTL1 block	BAZ2B inh	JMJD2A Tudor inh	HP1b chromo inh
Cc1[nH]c2ccccc2c1/C=N\NC(=O)CNc1ccc2c(c1)OCO2	10µM*	-18%	-11%	45µM*	?	?
COc1ccc(N=Cc2c(O)n(-c3cccc(C)n3)c(=O)c3ccccc23)cc1	?	-6%	-7%	-33%	0%[57.1 µM]	20%
Cc1cccc(-n2cc[nH]c2=S)c1C	1.8µM*	-19%	15%	-6%	40µM*	35%
O=C(CSc1nnc(-c2cccnc2)n1Cc1ccco1)Nc1cccc(O)c1	?	24%	·	-4%	-14%	8%
N#Cc1ccc(C(=O)NN2C(=O)NC3(CCCCC3)C2=O)cc1	56µM*	·	7%	-5%	-10%	11%
COc1ccc(-n2c(=O)c3c(c4cc(OC)ccc4n3C)n(Cc3cc(C)ccc3C)c2=O)cc1	4%[59 µM]	·	·	-2%	5%	61%
COc1cccc2c1Oc1nc(-c3ccccc3)nc(SCC(=O)N3CCCCC3)c1C2	-28%[59 µM]	·	·	-13%	-15%	31%
CCOC(=O)c1c(C)n(-c2ccc(C)cc2)c2ccc(OCC(O)CNCCCO)cc12 (centres undefined)	8.9µM*	?	·	?	?	-21%
Cc1ccccc1-c1nccc(NCc2cccs2)n1	-3%[0.501 µM]	89µM*	·	·	·	·
Cc1ccc(S(=O)(=O)NN2C(=O)/C(=C/c3ccc(C(=O)O)cc3)SC2=S)cc1	-5%	1%	·	-32%	?	17%
CC1(OC(=O)CCc2ccccc2)C(=O)C=C2C=C(c3ccsc3)OC=C2C1=O (centres undefined)	?	1%	·	50µM*	·	·
COc1cccc(NC(=O)c2nc(S(C)(=O)=O)ncc2Cl)c1	35µM*	?	·	-17%	-5%	83%
O=C(NCCN1CCc2ccccc2C1)C1CC(=O)N(C2CCCC2)C1 (centres undefined)	-36%[0.0925 µM]	6%	21%	?	89µM*	14%
COc1cccc(OC)c1C(=O)Nc1cccc(-c2nc3cc(C)cc(C)c3o2)c1	-12%[59 µM]	·	·	-21%	-18%	17%
COc1ccc(S(=O)(=O)N2CCCCC2)cc1NC(=O)CCCOc1ccc(C)cc1	-12%[59 µM]	·	-2%	9%	-9%	13%
O=C(NNC(=S)Nc1ccccc1)c1cccs1	?	19%	2%	7%	-23%	24%
Cc1cccc(N2CCN(S(=O)(=O)c3ccc4c(c3)CC(=O)N4C)CC2)c1C	-22%[59 µM]	-4%	·	-21%	4%	38%
Cc1cc(NC(=NC2CC2)c2ccccc2)n(-c2ccccc2)n1	?	11%	·	5%	-6%	-13%
CNC(=O)C1CCC(Cn2c(=O)c3sccc3n(CC(=O)NCc3ccccc3)c2=O)CC1 (centres undefined)	13%[59 µM]	·	·	4%	9%	69%
O=C(NNc1ccccc1[N+](=O)[O-])Nc1ccc(F)cc1F	32µM*	-6%	·	-15%	-27%	6%
COc1ccccc1C(=O)NCCn1cc(SCC(=O)Nc2ccccc2F)c2ccccc21	-9%[59 µM]	·	·	-32%	-20%	10%
COc1ccccc1Nc1nc(-c2ccc3c(c2)NC(=O)CO3)cs1	?	-13%	-20%	-30%	-21%	33%
CC(C)N(C(=O)[C@H]1C[C@H](CC(=O)NCc2ccco2)C(=O)N2CCc3c([nH]c4cc(-c5ccco5)ccc34)[C@]12C)C(C)C	·	·	?	·	56µM*	?
O=C(Nc1nc2ccccc2[nH]1)C1CCN(C(=O)c2ccc(F)cc2)CC1	40µM*	·	0%	4%	?	12%
COc1ccc(CC(=O)Nc2ccc(OC)c(NC(=O)c3ccco3)c2)cc1	50µM*	-23%	-12%	-5%	-9%	31%
SMILES	G9a block	Sfp PPTase inh	L3MBTL1 block	BAZ2B inh	JMJD2A Tudor inh	HP1b chromo inh
COc1cc(NC(=S)N2CCCC(CO)C2)c(OC)cc1Cl (centres undefined)	45µM*	40µM*	1%	-5%	-6%	4%
CCS(=O)(=O)N1N=C(c2ccc(C)cc2)CC1c1cc2ccc(OC)cc2nc1Cl (centres undefined)	-9%[59 µM]	·	·	-3%[57.1 µM]	-16%	34%
Cc1[nH]n(-c2ccccc2)c(=O)c1N=Nc1ccc2c(c1)OCO2	3.2µM*	-1%	·	1.8µM*	?	-4%
Cc1cc2oc(=O)c(CC(=O)NCCc3ccccc3F)c(C)c2c2occ(C(C)(C)C)c12	-26%[59 µM]	·	·	-25%	-21%	20%
CCCC(CC)Sc1nc2c([nH]1)c(=S)n(C)c(=O)n2C (centres undefined)	·	·	·	·	?	-11%
CCOc1ccccc1NC(=O)CSc1nc2ccccc2nc1Cc1ccc(C)cc1	43%[59 µM]	·	·	-9%	-26%	13%[57 µM]
Cc1ccc(C(=O)/C=C\NCc2ccccc2)cc1	-2%	89µM*	-2%	-6%	-19%	24%
Cc1c(Cl)cccc1NC(=O)c1oc2ccc(S(=O)(=O)N3CCC4(CC3)OCCO4)cc2c1C	-19%[59 µM]	·	·	5%	-10%	33%
CCOc1ccc2nc(N3CCCC(C(=O)Nc4cc(Cl)c(OC)cc4OC)C3)sc2c1 (centres undefined)	-40%[59 µM]	·	·	-3%	-10%	22%
CCCOc1ccc(C(=O)Nc2cc(-c3nn4c(C)nnc4s3)ccc2C)cc1	-39%	-7%	-7%	3%	40µM*	12%
C=CCn1c(-c2ccc(Cl)cc2)c[nH]c1=S	1.4µM*	3%	-5%	-27%	25µM*	9%
CCN(Cc1ccccc1)S(=O)(=O)c1ccc(C(=O)N(CCCN(C)C)c2nc3c(F)cccc3s2)cc1	?	79µM*	·	?	?	-7%
CC(C)CCn1c(SCc2cccc(F)c2)nc2ccsc2c1=O	49%[59 µM]	·	·	115%	63%	97%
CCc1ccccc1NC(=O)CSc1ncc(S(=O)(=O)c2ccc(C(C)C)cc2)c(N)n1	-7%[59 µM]	·	·	3%	20µM*	18%
CCOc1cccc(C=Nc2cc(C)cc(C)c2O)c1O	?	-8%	·	?	18µM*	-22%
N#Cc1ccc(CN2CCN(C(=O)c3cn(Cc4ccccc4)nc3-c3cccnc3)CC2)cc1	?	·	-5%	1%	-15%	27%
Cc1ccc(OCC(=O)Nc2ccc3nc(SCC(=O)N(C)c4ccccc4)sc3c2)cc1	3%[59 µM]	·	·	-20%	-27%	9%
CC(C)CC(=O)NC(=S)Nc1ccc(S(=O)(=O)N2CCCC2)cc1	14µM*	11%	2%	-15%	-20%[11.4 µM]	-10%

Screening data as filed in PubChem BioAssay.
